Here are results for 39 molecules from ChEMBL document CHEMBL3988442, “University of Dundee, Small-Polar-MMV Screening Library” (2021).

The first experiment deals with Trypanosoma cruzi. As to the kind of experiment: Trypanosoma cruzi phosphomannomutase and mannose-1-phosphate guanylyltransferase assay. It counts as functional. Also noted: scale not given: direction of the effect not stated beside the values. The conditions noted are these: 10 µM.
Consider `Cc1cnc(CN2CCCC(c3cc(C(N)=O)[nH]n3)C2)cn1` (centres undefined), for which the Percent Effect was -3.01%.
Take `Cc1cnn(CC2CCCN2C(=O)c2cccnc2N(C)C)c1` (centres undefined): the Percent Effect came out at 1.42%.
Consider `CC(NC(=O)NCc1cccc(Cl)c1)(C(=O)O)c1ccco1` (centres undefined), for which the Percent Effect came to 5.32%.
Turning to `CC(C)c1nc(C2CCCN(C(=O)c3ccnc(N(C)C)c3)C2)no1` (centres undefined), the Percent Effect is -3.62%.

The next experiment addresses T1, Arginase-2, mitochondrial (Homo sapiens) (UniProt P78540).
T1 sequence (whole entry): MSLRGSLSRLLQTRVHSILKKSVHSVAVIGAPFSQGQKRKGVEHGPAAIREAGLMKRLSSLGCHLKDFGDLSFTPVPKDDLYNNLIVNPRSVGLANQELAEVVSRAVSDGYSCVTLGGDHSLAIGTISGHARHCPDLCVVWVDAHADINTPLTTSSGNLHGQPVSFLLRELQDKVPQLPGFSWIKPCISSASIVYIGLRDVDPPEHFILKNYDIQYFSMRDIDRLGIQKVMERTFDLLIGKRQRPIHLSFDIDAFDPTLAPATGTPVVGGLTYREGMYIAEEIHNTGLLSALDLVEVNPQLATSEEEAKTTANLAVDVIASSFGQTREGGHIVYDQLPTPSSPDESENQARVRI
Description: in vitro enzyme assay to detect the production of urea directly proportional to the activity of Arginase II. Format: functional. The conditions noted are these: 30 µM. Also noted: scale not given: in the data most compounds retested in dose-response had high values.
Turning to `Cc1nc(NCC2CC2)nc2c1COCC21CCN(S(=O)(=O)C2CC2)C1` (centres undefined), the Percent Effect amounted to 7.03%.
As to `COCCC(=O)NCC1COc2cc(OC)ccc2C1` (centres undefined), the Percent Effect was determined as 5.95%.
In the case of `Cc1nc(NCC2CC2)nc2c1COCC21CCN(C(=O)C(C)(C)C)C1` (centres undefined), the Percent Effect was 8.11%.
On to `CN1[C@H]2CC[C@@H]1CN(C(=O)CCc1csc(N)n1)CC2`, for which the Percent Effect was determined as 3.78%.
On to `Cc1ccc([C@@H]2CN(S(=O)(=O)Cc3ccccc3)C[C@H]2N(C)C)cc1`, for which the Percent Effect is 1.62%.
Regarding `Cc1ccc([C@@H]2CN(S(=O)(=O)c3ccccc3)C[C@H]2N(C)C)cc1`, the Percent Effect worked out at 3.78%.
As for `CC(C)C(NC(=O)Cn1nc2c(cc1=O)CCCC2)C(=O)O` (centres undefined), the Percent Effect is 7.03%.
As to `Cc1cc(C)cc(OCC(O)CN2CCN(c3nccs3)CC2)c1` (centres undefined), the Percent Effect was found to be 4.87%.
For the molecule `CN1CCC(c2cncc(-c3cccc(Cl)c3)n2)CC1`, the Percent Effect worked out at 4.87%.
The same measure, in the same setting: the value for `COc1cccc(C(=O)N2C[C@@H](C(=O)O)[C@H](c3ccccc3C)C2)c1` was 5.95%; that for `O=C(NCc1ccccn1)[C@]12COC[C@H]1CN(Cc1ccccc1F)C2` was 4.87%.
On to `Cn1cc(CN2C[C@@H]3COC[C@]3(C(=O)NCCc3ccccc3)C2)cn1`, for which the Percent Effect amounted to 12.4%.
On to `Cc1cccc(C(=O)N2CCCC(c3nccn3Cc3cscn3)C2)n1` (centres undefined), for which the Percent Effect is 9.19%.
Consider `COCC(=O)N1CCC(c2cncc(-c3cccc(F)c3)n2)CC1`, for which the Percent Effect is -5.95%.
`CCOc1cccc(C(=O)N(CCC#N)Cc2ccccn2)c1`: the Percent Effect worked out at 13.5%.
`OC(COc1ccccc1)CN1CCN(c2nccs2)CC1` (centres undefined): the Percent Effect came out at 4.87%.
Take `Cn1cc(CC2CCN(C(=O)NCCCc3ccc(O)cc3)C2)cn1` (centres undefined): the Percent Effect was 7.03%.
For `COC(=O)c1ccc(C2SC(C)=Nc3c2c(=O)[nH]n3C2CCCC2)cc1` (centres undefined), the Percent Effect came to 11.3%.
Regarding `CN(Cc1cccnc1)C1CC2(CCN(Cc3ccccn3)CC2)C1`, the Percent Effect was found to be 2.7%.
As for `O=C(O)C1CCN(C(=O)Cn2ccc3c(Cl)cccc32)CC1`, the Percent Effect was determined as 10.3%.
On the same count and under the same terms, the value for `Cc1ccoc1CNCc1nnc2n1CC(C(F)(F)F)CC2` (centres undefined) was 3.78%; that for `CC(C)(C)OC(=O)Cn1cccc(S(=O)(=O)N2CCCC2)c1=O` was 7.03%; that for `OC(CN(Cc1ccccc1)Cc1ccccn1)c1cccs1` (centres undefined) was 11.3%.
In the case of `CCN1CCC(NC(=O)c2ccc(F)cc2I)CC1`, the Percent Effect was -1.62%.
Still for that read-out and setting: the value for `CN1CCC(N(Cc2ccccc2F)C(=O)NCc2ccncc2)CC1` was 5.95%.
Still for that read-out and setting: under `CC(C)N(C)C(=O)c1coc(CN2CCN(c3ccccc3F)CC2)n1` stands 7.03%.
Still for that read-out and setting: the value for `CC1=Nc2c(c(=O)[nH]n2C2CCCCC2)C(c2cccnc2)S1` (centres undefined) was 2.7%; that for `Cc1ccc(C(C(=O)O)N2CCCN(Cc3ccccn3)CC2)c(F)c1` (centres undefined) was 8.11%.
Consider `OC(CN(Cc1ccccc1)Cc1ccon1)c1cccs1` (centres undefined), for which the Percent Effect was 8.11%.
As to `Cc1nn(CCO)c(C)c1CNC1CCCCc2ccccc21` (centres undefined), the Percent Effect was found to be 3.78%.
Turning to `CC1=Nc2c(c(=O)[nH]n2C2CCCCC2)C(c2ccc(C(=O)O)cc2)S1` (centres undefined), the Percent Effect was 5.95%.
Turning to `CN(Cc1ccco1)[C@@H]1CN(Cc2ccc(F)cc2)[C@@H]2CCCO[C@H]12`, the Percent Effect was 2.7%.
As for `CN(C)C1CCCN(C(=O)CCc2csc(N)n2)CC1` (centres undefined), the Percent Effect was determined as 1.62%.
Turning to `CN(C)c1ncccc1CN1CCOC(C(=O)Nc2ccccc2)C1` (centres undefined), the Percent Effect is 1.62%.
Regarding `O=c1[nH]c2c(c(=O)n1C1CCCCC1)CCC2Nc1ccccn1` (centres undefined), the Percent Effect was 5.95%.
